Source: PubChem BioAssay AID652115 (Broad Institute, 2013)
Out of some 330,000 compounds screened, about 3,800 (1.2%) were called active. No stated cut-off is given here; in the data, active means inhibition above about 15%; inconclusive means no clear call, values can overlap the other calls; inactive means below that. What follows is part of a selection rich in actives, with near analogues and random picks from the rest.

Target: NAD-dependent protein deacylase sirtuin-5, mitochondrial (Homo sapiens) (UniProt Q9NXA8)
Sequence (Q9NXA8 whole entry, looked up): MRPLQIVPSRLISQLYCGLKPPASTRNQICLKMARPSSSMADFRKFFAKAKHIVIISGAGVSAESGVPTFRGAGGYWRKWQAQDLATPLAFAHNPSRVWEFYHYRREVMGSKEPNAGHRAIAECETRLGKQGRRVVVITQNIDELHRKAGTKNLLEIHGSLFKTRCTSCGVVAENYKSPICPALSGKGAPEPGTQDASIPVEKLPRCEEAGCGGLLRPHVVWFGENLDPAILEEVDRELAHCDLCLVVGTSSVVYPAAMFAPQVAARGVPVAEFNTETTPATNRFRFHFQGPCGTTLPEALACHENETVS
Test: SIRT5 desuccinylase inhibitors, primary screen, biochemical, fluorescence imaging, single point, set 5 (AID 652115)
Details: Purified SirT5, succinyl-peptide AMC, trypsin-coupled fluorescence; at 15 µM; stronger effect = higher value

inhibition, inactive:
COc1cc(C2C(C(=O)c3ccco3)=C(O)C(=O)N2c2cc(C)on2)ccc1OCc1ccccc1 (stereo not given) -4.04%
O=C(Nc1cc(F)ccc1F)N[C@H]1CC[C@@H](CCn2cc(C3CCCC3)nn2)O[C@@H]1CO -0.428%
CCNC(=O)C[C@@H]1CC[C@H]2[C@@H](COC[C@@H](O)CN2C(=O)c2cc(Cl)cc(Cl)c2)O1 -2.11%
CCS(=O)(=O)Nc1ccc2c(c1)C(=O)N(C)[C@H]1CC[C@@H](CC(=O)Nc3ccccc3)O[C@H]1CO2 2.87%
O=C(O)C[C@@H]1C[C@@H]2c3cc(NC(=O)Nc4ccccc4)ccc3O[C@@H]2[C@H](CO)O1 -3.63%
C[C@H](CO)N1C[C@H](C)[C@H](CN(C)C(=O)c2ccccn2)Oc2ncc(-c3ccccc3F)cc2C1=O 0.464%
CN(C)CC(=O)Nc1ccc2c(c1)[C@H]1C[C@@H](CC(=O)NCc3ccc(Cl)cc3)O[C@@H](CO)[C@H]1O2 4.32%
Cc1cccc(OC(=O)c2sc3ncn(C)c(=O)c3c2C)c1 6.38%
Cc1ccc(C(=O)COC(=O)CCN2C(=O)C3C4CCC(C4)C3C2=O)cc1C (stereo not given) -2.42%
Cc1cc(C=O)c(C)n1-c1ccc(NC2CCCCC2)c([N+](=O)[O-])c1 2.63%
CC(=O)N[C@@H]1CC[C@@H](CCNC(=O)C2CC2)O[C@H]1CO -0.463%
C[C@H](CO)N1C[C@H](C)[C@@H](CN(C)CC2CCOCC2)Oc2ncc(C#Cc3ccc(F)cc3)cc2C1=O -1.14%
Cc1ccnc(NC(=O)c2ccc(Cl)c([N+](=O)[O-])c2)c1 -6.51%
CN(C)C(=O)[C@@H]1[C@@H](CO)[C@@H]2Cn3c(ccc(-c4ccccc4)c3=O)[C@@H]2N1CCC(F)(F)F 0.07%
O=C(C[C@@H]1C[C@@H]2c3cc(NC(=O)Nc4ccc(F)cc4)ccc3O[C@@H]2[C@H](CO)O1)NCC(F)(F)F -3.74%
CO[C@H]1CN(C)C(=O)c2cc(NS(C)(=O)=O)ccc2OC[C@@H](C)N(Cc2ccccc2)C[C@@H]1C -4.85%
C[C@H](CO)N1C[C@H](C)[C@@H](CN(C)Cc2ccc(C(=O)O)cc2)Oc2ccc(NC(=O)Cn3cnnn3)cc2CC1=O 0.832%
COCC(=O)Nc1ccc2c(c1)C(=O)N(C)C[C@@H](OC)[C@@H](C)CN(C(=O)Cc1ccccn1)[C@@H](C)CO2 -3.53%

inhibition, active:
O=C(CCN1C(=O)C2C3C=CC(C3)C2C1=O)Oc1ccc2ccccc2c1 (stereo not given) 19.8%
O=C(CN1CCOCC1)N1CCCCN2[C@H](C1)[C@H](c1ccc(-c3ccccc3F)cc1)[C@@H]2CO 22.6%
